# Screens from PubChem BioAssay.
# In the library only some 3.6% were active in any assay of this set; here they are far more common.
# Pf apPOL inh: Pf-apPOL DNA polymerase inhibition; Recombinant Pf-apPOL, molecular beacon fluorescence, 1.5 h; inhibition, % at 10 µM; actives 0.25% (n = 210,000); AID 1794808
# mHTT-CaM PPI inh: mHTT-calmodulin interaction abrogation; AlphaScreen His-mHTT/GST-CaM binding, luminescence; inhibition, % at 15 µM; actives 3.6% (n = 190,000);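 also: 0% = both proteins with DMSO and 100% = one protein alone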
# Active calls of the source: *; nt = not tested or not shown; + = active, no number. Rule as the data show it: active = inhibition above about 50%; inactive = the rest.
SMILES,Pf apPOL inh,mHTT-CaM PPI inh
CC(=O)C1=C(C)NC(SCC(=O)c2cc(Cl)ccc2Cl)=C(C#N)C1c1ccco1 (centres undefined),-0.6,2.4
CCCCC[C@H](C)N1C[C@H](COCc2ccccc2)Oc2cc(N3CCC[C@H]3CO)ccc2S1(=O)=O,-10.9,36.5
Cc1ccc(OCCn2c(SCC(N)=O)nc3ccccc32)cc1,2.4,17.1
c1cnc(-c2n[nH]c(C3CCCNC3)n2)cn1 (centres undefined),-4.7,71.9*
O=C(Nc1nc2c(s1)CCC2)C1CCCN1S(=O)(=O)c1ccc(F)cc1 (centres undefined),-0.3,2.9
CC1=NN(c2ccccc2)C(=O)C1N=Nc1ccc([N+](=O)[O-])cc1 (centres undefined),-3.5,nt
COc1ccc(NC(=O)[C@@H]2CC=C[C@@H]3CCN(Cc4ccccc4)C(=O)[C@@H]32)cc1,-4.2,2.2
COc1ccc(CNS(=O)(=O)c2ccc3[nH]c4c(c3c2)CCCCC4)cc1,-5.0,97.3*
CC1CCCCN1CCCNC(=O)CC(C(=O)N1CCc2ccccc21)n1ccnc1 (centres undefined),-8.1,-3.0
CCOc1ccc(/C=c2\sc3n(c2=O)CN(c2ccc([N+](=O)[O-])cc2)CN=3)cc1,-9.8,-3.0
CCOC(=O)C(=O)NCc1nc(COc2ccc(OC)cc2)no1,-5.8,-15.5
CC(C)CCn1c(N2CCCC(C(=O)N3CCCC3)C2)nc2ccccc21 (centres undefined),-5.8,54.7*
CCC(=O)Nc1nc(-c2ccc(F)cc2)cs1,-6.0,-6.5
Cc1cc(C)c([N+](=O)[O-])c(C)c1C1C(C#N)=C(N)SC(N)=C1C#N,-2.1,65.0*
Cc1ccc(S(=O)(=O)N=C2C=CC(=O)C(Br)=C2)cc1,-4.3,59.0*
O=C(Nc1ccccc1Cl)O[C@@H]1C[C@H]2C[C@@H]1[C@H]1CCCCN1[C@H]2Cc1ccccc1,-5.2,39.9
CC1CCc2cc(F)cc3c(O)c(C(=O)Nc4ncccc4O)c(=O)n1c23 (centres undefined),-85.2,22.0
CC1(C)OC2OC(C(=O)NCc3cccs3)C3OC(C)(C)OC3C2O1 (centres undefined),-4.5,2.2
Cc1ccc(-c2noc(-c3ccc(NCc4ccccc4)nc3)n2)cc1,3.6,2.9
Cc1ccc(-c2csc(Nc3ccccn3)n2)cc1C,4.1,25.6
COC(=O)c1ccc(N2C(c3cccc(OC)c3)=Cc3ccc(F)cc3C2c2c(C)[nH]c3ccccc23)cc1 (centres undefined),1.0,2.0
Cc1ccc2c(c1C)NC(c1ccc([N+](=O)[O-])cc1)C1CC=CC21 (centres undefined),0.2,62.0*
c1cc(CN2CCCC(c3n[nH]c(C4CC4)n3)C2)ccn1 (centres undefined),-2.3,-5.3
COc1cc(OC)cc(C2=NC3(CCCCC3)N(C(=O)c3ccc(OC)c(OC)c3)C2=S)c1,-0.1,76.0*
CCCC(=O)Nc1ccc(NC(=O)c2ccc(C)cc2)cc1,-4.5,5.1
SMILES,Pf apPOL inh,mHTT-CaM PPI inh
COc1ccc(OC)c(NC(=O)CN2C(=O)C(c3ccc(F)cc3)=NC2(C)C)c1,-6.0,-3.6
O=[N+]([O-])c1cc2c(cc1C1NN=C(c3ccccc3)S1)OCO2 (centres undefined),-9.2,52.3*
Fc1ccc(-c2nc(-c3cccc(-c4ccn[nH]4)c3)no2)cc1,-1.2,18.1
Cc1ccc(NC(=O)N2CCC(n3cnc4c(Cl)cccc4c3=O)CC2)cc1,-3.4,3.9
COc1cc(OC)c2c(-c3ccccc3)cc(=O)oc2c1C(CCN1CCCCC1)c1ccc2c(c1)OCO2 (centres undefined),-8.2,99.1*
Cc1ccc(S(=O)(=O)N2CCc3nc(NC(=O)c4cccnc4)sc3C2)cc1,-3.8,-0.6
O=C(NCCc1ccccc1)N1CCCC1c1nc(-c2cccc(Cl)c2)no1 (centres undefined),-3.2,60.6*
CCn1c(C2CCN(C(=O)c3ccc(C)cc3C)C2)nc2cccnc21 (centres undefined),-4.6,1.0
Cc1cc(Cl)ccc1NC(=O)Cc1ccccc1,-17.3,-11.2
O=C(O)/C(=C\c1ccco1)NC(=O)c1ccc(Cl)cc1Cl,-12.8,-1.0
Cc1nc(C)c(Cc2ccc(Cl)cc2)c(N2CCN(C(=O)C3CC3)CC2)n1,-4.1,13.1
CC12CC3CC(C)(C1)CC(C(=O)NCc1ccccn1)(C3)C2,-6.8,3.2
COc1ccccc1NS(=O)(=O)c1ccc(Cl)c(C(=O)Nc2ccc(Cl)cc2)c1,19.7,15.0
CC1=NOC(=O)/C1=C/c1ccc(OCc2ccc(C)cc2)c(Cl)c1,-4.9,33.0
COc1cc(C(CCN2CCOCC2)c2c(OC)cc(OC)c3c2OC(=O)CC3c2ccc(N(C)C)cc2)cc(OC)c1OC (centres undefined),-5.5,73.9*
c1ccc(C2C3=C(CCCC3)Nc3ncnn32)cc1 (centres undefined),96.3*,7.0
O=[N+]([O-])c1cc(C=Nc2ccc3nc(-c4ccccc4)[nH]c3c2)c(O)c([N+](=O)[O-])c1,-3.6,19.0
CC(C)CSC1=NSC2=NC(=O)/C(=C\c3ccc([N+](=O)[O-])o3)C(=N)N12,-2.7,79.0*
CN(C)S(=O)(=O)c1ccc(C(=O)NCc2ccc3[nH]c4c(c3c2)CCCC4)cc1,-6.5,28.8
CC(C)(C)c1ccc(/C=C2\C(=O)Nc3ccc(Cl)cc32)cc1,-21.6,60.0*
COc1ccc(Oc2coc3c(CN4CCCCCC4)c(O)ccc3c2=O)cc1,-3.4,97.0*
Cc1ccccc1C1CN(C(=O)c2cccs2)CC1C(=O)NCC(C)C (centres undefined),3.8,-12.1
COc1cc(OC)cc(C2=Cc3ccccc3C(CC(C)=O)N2c2ccc(-c3cccs3)cc2)c1 (centres undefined),-3.3,40.3
COc1cccc(N2C(=O)NC3CC2(C)Oc2ccccc23)c1 (centres undefined),-3.8,88.0*
CCCC(=O)NC(c1ccc(Cl)cc1)c1ccc2cccnc2c1O (centres undefined),6.0,99.0*
SMILES,Pf apPOL inh,mHTT-CaM PPI inh
Cc1nn(-c2nc3ccccc3s2)c2c1C(c1ccccc1)CC(=O)N2 (centres undefined),0.8,-4.3
COCCn1cc2c3c(cccc31)CN(C(=O)c1ccc(F)c(F)c1)CC2,-2.0,61.3*
CC(=NS(=O)(=O)c1ccc(C)cc1)N1CCOCC1,4.3,-2.9
CC(C)CCNC(=O)N1CCC2(C1)C(=O)Nc1ccccc12 (centres undefined),-5.8,5.4
COc1ccc(-c2cc(N3CCN(C(=O)c4ccc(Br)o4)CC3)ncn2)cc1,-1.6,-8.0
O=C(c1ccsc1)N1CCCN(c2cc(-c3ccc4c(c3)OCO4)[nH]n2)CC1,3.8,6.9
Cc1ccc(/C=C(\C#N)c2nc(-c3ccc(Br)cc3)cs2)o1,-1.2,14.4
CN(CC(=O)NCc1ccc(Cl)cc1)S(=O)(=O)c1ccc2[nH]c3c(c2c1)CCCC3,-2.9,58.0*
CC(C)(C)c1csc(NC(=O)c2ccc([N+](=O)[O-])cc2)n1,0.0,6.9
O=C(C1CCN(c2ccc3ccccc3c2)C1=O)N1CCN(Cc2ccccc2)CC1 (centres undefined),-1.1,54.1*
COc1ccccc1C(=O)O/N=C1\C=C(C(C)C)C(=O)C=C1C,-4.9,+
Cc1cccc(NC(=O)CSc2cn(CCNC(=O)c3cccs3)c3ccccc23)c1C,1.3,1.0
CCN1c2cc(Cl)ccc2C(=O)NC12CCN(C(=O)NCc1ccc(F)cc1)CC2,-2.5,57.6*
CCOC(=O)CNC(=O)N1CCn2cccc2C1C (centres undefined),-3.4,7.7
CC1=NN(c2cc(Cl)ccc2Cl)C(=O)/C1=C/c1cccn1-c1ccc(S(N)(=O)=O)cc1,0.2,63.0*
Cc1sc2cc(C(=O)N3CCN(C)CC3)[nH]c2c1CN1CCOCC1,-2.5,6.6
